DAT uptake mod: human DAT dopamine uptake with cocaine, either direction; B-score at 10 µM; AID 449768; actives 1.3% (n = 110,000); Q01959; LLC-PK1 hDAT cells, [14C]-dopamine uptake with cocaine IC80; actives deviate in either direction;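 active = Z score or B-score, a plate-position-corrected score, falls beyond the plate's 99.7% confidence bounds, in either direction; inactive = both scores lie inside the 99.7% bounds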;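 also: scored against the spread of the other compound wells on the same plate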
D1 allo mod: allosterically modulates the human D1 dopamine receptor | P21728 | HEK293 D1, CRE-luciferase, dopamine EC30 potentiation; actives deviate in either direction | B-score at 10 µM | actives 5.9% (n = 58,000);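 active = luminescence count or its row- and column-corrected plate score outside the 99.7% band of the plate's sample wells, on either side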
Target sequence (P21728 whole entry, looked up): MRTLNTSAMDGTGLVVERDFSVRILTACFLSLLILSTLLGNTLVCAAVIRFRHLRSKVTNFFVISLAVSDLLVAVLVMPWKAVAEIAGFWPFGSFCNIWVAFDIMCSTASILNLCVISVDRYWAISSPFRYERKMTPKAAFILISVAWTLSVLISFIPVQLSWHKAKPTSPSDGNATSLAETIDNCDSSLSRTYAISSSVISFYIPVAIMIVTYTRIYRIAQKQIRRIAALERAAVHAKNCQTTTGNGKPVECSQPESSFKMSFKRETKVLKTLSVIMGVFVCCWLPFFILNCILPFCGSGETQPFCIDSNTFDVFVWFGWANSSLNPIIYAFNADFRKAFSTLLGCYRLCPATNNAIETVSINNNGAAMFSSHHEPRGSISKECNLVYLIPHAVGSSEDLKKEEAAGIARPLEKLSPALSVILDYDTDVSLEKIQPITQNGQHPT
BAP1 block: blocks human BAP1 ubiquitin-AMC hydrolysis | recombinant BAP1, Ub-AMC hydrolysis fluorescence kinetic; active compounds read low | calls only at 20 µM | actives 0.48% (n = 72,000) | AID 436;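 active = activity remaining at or below 50% of control, provided the compound also passes the data quality filters; inactive = the rest, including low values that fail the filters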;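 also: 100% = DMSO wells rate and 0% = substrate alone blank rate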
Active calls of the source: *. This is one part of a sample in which hits are shown more often than they occur.

What do the screens show for `COC(=O)c1cccc(S(=O)(=O)N2CCC(C)CC2)c1`?
DAT uptake mod: 0.88; D1 allo mod: 0.048; BAP1 block: inactive

Results for COC(=O)c1c(NC(=O)CN2CCN(C(=O)c3ccco3)CC2)c2c(C)cccc2n1C ?
DAT uptake mod: -0.78; D1 allo mod: -0.61; BAP1 block: inactive

How did CC1(C)N=C(SCC(=O)Nc2ccccc2)C(c2ccc(Cl)cc2)=N1 do in these assays?
DAT uptake mod: 2.2

Results for O=C(CC(c1ccccc1)N(C(=O)Nc1ccccc1Cl)c1ccccc1)C1CC1 (stereo not drawn) ?
BAP1 block: inactive

What do the screens show for `Cc1ccccc1-n1c(-c2ccc(C(C)(C)C)cc2)n[nH]c1=S`?
BAP1 block: inactive

How did CCN(CC)c1ccc2cc(-c3nc4ccccc4n3C)c(=O)oc2c1 do in these assays?
DAT uptake mod: -0.087; D1 allo mod: -0.017; BAP1 block: inactive

How did Cc1ccc(C2C(C#N)=C(N)Oc3nc(-c4ccccc4)[nH]c32)o1 (stereo not drawn) do in these assays?
DAT uptake mod: 0.056; BAP1 block: inactive

What do the screens show for `CC1CCCCN1CCNC(=O)c1cc2c(-c3ccccc3F)nn(C)c2s1` (stereo not drawn)?
DAT uptake mod: 0.68; D1 allo mod: -5.7*; BAP1 block: inactive

How did O=C(C1=C[C@H](C2CCCCC2)C[C@H](OCCCCO)O1)N1CCN(Cc2ccc3c(c2)OCO3)CC1 do in these assays?
DAT uptake mod: 2.2*

Results for Cc1noc(C)c1CSc1nc2sc3c(c2c(=O)n1C)CCCC3 ?
DAT uptake mod: 0.85

Results for COc1ccc2c(c1)-c1c(sn(-c3ccccc3C)c1=S)C(C)(C)N2 ?
BAP1 block: inactive

How did CCOc1cccc(C2NC(=O)NC(C)=C2C(=O)OCC(Cl)(Cl)Cl)c1 (stereo not drawn) do in these assays?
BAP1 block: inactive

What do the screens show for `CCc1ccccc1OCCCCN1CCCC1`?
DAT uptake mod: -1.2; D1 allo mod: -3.1*; BAP1 block: inactive

How did Cc1cc(NS(=O)(=O)c2ccc(NC(=O)c3ccco3)cc2)no1 do in these assays?
DAT uptake mod: 2.7*; D1 allo mod: 0.3; BAP1 block: inactive

How did Cc1ccc(C)c(NC2=C(Cl)C(=O)N(c3cccc(C)c3C)C2=O)c1 do in these assays?
BAP1 block: inactive

Results for C=CCN1C(=O)CC(c2ccccc2)=Nc2ccccc21 ?
BAP1 block: inactive

Results for C=C(Br)Cn1c(CC(C)C)nc2ccccc21 ?
DAT uptake mod: -0.91; D1 allo mod: -3.3*; BAP1 block: inactive

What do the screens show for `CC1CCCN(c2c([N+](=O)[O-])c(=O)oc3ccccc23)C1` (stereo not drawn)?
DAT uptake mod: -2.7*

How did COc1ccc(N(C)C(=O)CCC(=O)Nc2ccc3nc(N4CCOCC4)cc(C)c3c2)c(OC)c1 do in these assays?
DAT uptake mod: 3.2*; D1 allo mod: -0.66

Results for CCCOC(=O)C1=C(C)NC2=C(C(=O)CC(C)(C)C2)C1c1ccccc1 (stereo not drawn) ?
BAP1 block: inactive

How did CCc1ccc(-c2ccc(C(=O)Oc3ccccc3)cc2)nc1 do in these assays?
BAP1 block: inactive

Results for COc1ccc(CC(=O)Nc2c3c(nn2-c2cccc(C)c2C)CS(=O)(=O)C3)cc1 ?
DAT uptake mod: 0.93; D1 allo mod: -0.16; BAP1 block: inactive

What do the screens show for `COc1cc([N+](=O)[O-])ccc1N1C(=O)c2cccc([N+](=O)[O-])c2C1=O`?
BAP1 block: inactive

How did COc1ccc([N+](=O)[O-])cc1NC(=O)c1ccccc1Cl do in these assays?
BAP1 block: inactive

What do the screens show for `Cc1ccc([N+](=O)[O-])cc1NC1OC(CO)C(O)C(O)C1O` (stereo not drawn)?
BAP1 block: inactive

How did C#Cc1ccc([C@H]2C=C(C(=O)N3CCN(Cc4ccccc4)CC3)O[C@@H](OCC)[C@@H]2CCCO)cc1 do in these assays?
DAT uptake mod: 2.7*

What do the screens show for `CC(=O)N(Cc1c(NC(=O)c2ccccc2)sc(C)c1C)C(C)C`?
BAP1 block: inactive

How did COc1ccc2nc(NC(=O)c3cnccn3)sc2c1 do in these assays?
DAT uptake mod: 0.036; D1 allo mod: -4.9*; BAP1 block: inactive

Results for OCC(CO)(CO)N=Cc1cc(Br)ccc1O ?
DAT uptake mod: 1.1; D1 allo mod: 0.69; BAP1 block: inactive

Results for C=CCNc1nc(N)c(C(=O)Nc2cc(C)on2)s1 ?
DAT uptake mod: 0.54; BAP1 block: inactive

How did COc1ccc(-c2noc(CCC(=O)NC3CCCCC3)n2)cc1OC do in these assays?
DAT uptake mod: -0.41; D1 allo mod: -0.49; BAP1 block: inactive

How did CCOC(=O)c1c(-c2ccccc2)nnn1-c1nc(OCC)nc(N2CCCCC2)n1 do in these assays?
DAT uptake mod: 1.8*; D1 allo mod: -0.76; BAP1 block: inactive

What do the screens show for `CCOc1ccc(Br)cc1C1NC(=O)c2c(sc3c2CCN(C)C3)N1` (stereo not drawn)?
D1 allo mod: -4.6*; BAP1 block: inactive

Screening data as filed in PubChem.
